GLP-1R agonist: qHTS of GLP-1 Receptor Agonists | Glucagon-like peptide 1 receptor (Homo sapiens), P43220 | HEK293 GLP-1R CRE-luciferase, luminescence, 4-6 h; cells express a hypersensitive GLP-1R form | Potency, µM (series often up to 45.6 µM), without a hit: top-dose activation, usual class: activators | hit rate 0.007% among 380,000 | AID 624172, 2012; also: % of control where 0% means no effect
GLP1R cytotox: qHTS of GLP-1 Receptor Inverse Agonists: Cytotox Screen | hit rate 0.13% among 410,000 | HEK293 cAMP-luciferase reporter cells, luminescence, 24 h | Potency, µM (top dose mostly 38.3 µM), inactives show at the highest dose activity change, negative = inhibition, usual class: inhibitors;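 also: loss of luciferase light is scored as toxicity; % is scaled to controls: 0 for no effect and ±100 for the full control effect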
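Quantitative HTS format, 1536 wells, 200 cells/uL seeded. Compounds: 23 nL, 24 h, 37 °C. Detection: luciferase reagent, luminescence at 12 min RT; decreased signal taken as cytotoxic.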
PTHR1 agonist: qHTS for PTHR1 Agonists: Primary Screen; AID 743266, 2014; hit rate 0.075% among 410,000; Potency, µM (doses to about 115 µM), inactives show at the top dose activation, actives largely listed as activators; Parathyroid hormone/parathyroid hormone-related peptide receptor (Homo sapiens), Q03431; HEK293 GP2 PTHR1 cells, GloSensor cAMP luminescence, 1 h; also: nearly all actives have a fitted effect of over 55% in size
Target sequence (Q03431 whole entry, looked up): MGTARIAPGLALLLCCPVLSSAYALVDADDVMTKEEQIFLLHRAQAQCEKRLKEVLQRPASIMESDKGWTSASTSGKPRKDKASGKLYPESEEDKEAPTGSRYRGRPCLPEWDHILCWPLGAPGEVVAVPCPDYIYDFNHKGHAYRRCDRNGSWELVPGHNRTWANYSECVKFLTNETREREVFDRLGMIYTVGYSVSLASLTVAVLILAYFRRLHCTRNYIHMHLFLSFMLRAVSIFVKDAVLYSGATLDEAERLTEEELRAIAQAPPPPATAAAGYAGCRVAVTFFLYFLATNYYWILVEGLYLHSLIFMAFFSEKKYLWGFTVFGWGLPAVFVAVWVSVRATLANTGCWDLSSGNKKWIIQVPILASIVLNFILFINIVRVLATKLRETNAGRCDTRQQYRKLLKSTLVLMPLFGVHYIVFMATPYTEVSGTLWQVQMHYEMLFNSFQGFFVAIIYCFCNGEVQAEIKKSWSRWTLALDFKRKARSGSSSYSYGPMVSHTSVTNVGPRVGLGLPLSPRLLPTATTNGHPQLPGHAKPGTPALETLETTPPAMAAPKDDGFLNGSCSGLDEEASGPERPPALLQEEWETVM
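HEK-293-derived GP2 cells expressing PTHR1 and a GloSensor cAMP reporter, 3,000/well, plated overnight, given luciferin plus IBMX (each 0.5 mM as added) for 1 h at 37 °C, then compound for 1 h at 37 °C. Luminescence was read after 15 min at room temperature.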
GLP-1R inv ag: qHTS of GLP-1 Receptor Inverse Agonists (Inhibition Mode); Glucagon-like peptide 1 receptor (Homo sapiens), P43220; HEK293 GLP-1R CRE-luciferase, luminescence, 24 h; GLP-1R form is constitutively active; Potency, µM (titrated, usually from 38.3 µM), inactives show at the top dose activity change, negative = inhibition, usual class: inhibitors; hit rate 1.6% among 410,000; AID 624417, 2012; also: % is scaled to controls: 0 for no effect and ±100 for the full control effect; nearly all actives have a fitted effect of over 55% in size
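Inverse agonism was detected as reduced cAMP-driven luciferase luminescence after 24 h compound treatment. The cells were HEK293 clones expressing constitutively active human GLP-1R with the reporter. Reporter-only and GPR119 cell lines served as counterscreen controls.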
The depositor's hits bear a star; i = inactive; u = inconclusive; x = not tested or not shown; [ ] = remark or other dose. Compounds with a hit are over-represented: about 1.7% of the library has one in this group of screens. Calls follow the shape of the dose curve; as a rule, active = well fitted curve in the direction sought with a large enough effect; inconclusive = small, poorly fitted or top-dose-only effect, or another doubt; inactive = no such curve, though single readings can be large; an effect the other way counts as inactive or inconclusive. Potency is read from the fitted curve at half-maximal effect.

SMILES	GLP-1R agonist	GLP1R cytotox	PTHR1 agonist	GLP-1R inv ag
CCc1cc2c(COC(=O)c3cccc(NS(C)(=O)=O)c3)cc(=O)oc2cc1O	7%	180%	-19%	4µM*
CC1CC(C)CN(S(=O)(=O)N2CCCC(C(=O)NCc3ccccc3Cl)C2)C1 (configuration not stated)	-5%	5%	-28%	u
N#CCCN(NC(=O)OCc1ccccc1)C(=O)OCc1ccccc1	1%	-15%	i	-6%
Cc1cccc(-c2nc(CN3CCCC(C(=O)NC4CCCCC4)C3)c(C)o2)c1 (configuration not stated)	4%	u	u	3.5µM*
COc1ccc(C(=O)Nc2cc(C)on2)c(OC)c1	6%	-2%	-37%	12%
CN(Cc1cccc(F)c1)C(=O)c1cccc(S(=O)(=O)N2CCN(Cc3ccccc3)CC2)c1	-3%	0%	-31%	u
Cc1cc(-c2ccc(C(C)C)c(S(=O)(=O)NCc3ccco3)c2)on1	21%	-5%	0%	u
CCOC(=O)Cn1c(=O)cc(C(F)(F)C(F)(F)F)c2c(C)nn(CC)c21	x	-14%	10%	6%
CC(C)(C)N1C(=O)[C@H]2[C@@H](c3ccc(Br)cc3)N3C(=O)N(c4cccc(F)c4)C(=O)[C@@]3(Cc3ccccc3)[C@H]2C1=O	0%	11%	-5%	u
CC1(C)Cc2c(cnn2-c2ccccc2)C(=O)/C1=N\NC(=O)c1ccccc1O	-12%	-27%	-27%[57.5 µM]	11µM*
Cc1ccc(CN2CCCC(CO)(Cc3ccccc3C)C2)s1 (configuration not stated)	8%	u	-7%	8.9µM*
Cc1cccc(/C=C2\Sc3ccc(C(=O)NCC4CCCO4)cc3N(C)C2=O)c1 (configuration not stated)	-3%	-1%	-11%	13µM*
CCCN(Cc1nc(-c2ccc(Cl)cc2)no1)CC1CCCO1 (configuration not stated)	3%	15%	-25%	u
COc1cc(/C=C/C(=O)c2ccc3c(c2)OCO3)cc(Cl)c1O	9%	391%	-13%	11µM*
O=C(NCc1ccccc1)C(c1ccc(C(F)(F)F)cc1)n1c(=O)c(-c2ccco2)nc2ccccc21 (configuration not stated)	x	10%	-6%	u
O=C1OC(c2ccccc2)(c2ccccc2)c2ccccc21	12%	17%	-33%	7.9µM*
O=C(OCC(=O)N(Cc1ccccc1)Cc1ccccc1)c1ccccc1O	11%	0%	-36%	u
CCOc1ccc(-c2c(C(=O)N/N=C/c3ccc(C)s3)nnn2-c2nonc2N)cc1	-2%	-6%	-10%	11µM*
COc1ccccc1OCC(=O)N/N=C1\CCCCc2ccccc21	11%	3%	-17%	10µM*
CCOc1ccc(C(=O)Nc2nnc(SCC(=O)NCC3CCCO3)s2)cc1 (configuration not stated)	-5%	13%	-17%	2µM*
CCOc1ccc(-c2cc(C(=O)N3CCN(c4cccc(C)c4)C(C)C3)c3ccccc3n2)cc1 (configuration not stated)	x	-15%	-24%	5µM*
O=C(Nc1ccc(Cl)cc1)Nc1ccccc1C(=O)O	-8%	5%	-45%	u
Cc1ccc(C)n1-n1cnc2sc3c(c2c1=O)CCCCC3	3%	78%	9%[57.5 µM]	u
COc1ccc(Cl)cc1NC(=O)CN(C)C(C)C(=O)NC(=O)NC1CCCCC1 (configuration not stated)	-15%	u	-15%	3.2µM*
CCOc1ccc(N2C(=O)C3ON(C)C(c4ccc([N+](=O)[O-])cc4)C3C2=O)cc1 (configuration not stated)	-3%	3%	i	7%
CC1(C)C2CCC1(C)C(NC(=O)/C=C/c1ccccc1)C2 (configuration not stated)	4%	-10%	-24%	7.1µM*
Cc1cc(C(c2ccc(C)o2)c2ccc(C)o2)c(O)c([N+](=O)[O-])c1	-6%	-5%	-29%	10µM*

High-throughput results as filed in PubChem BioAssay.
